Results: PubChem BioAssay (EPA / NIEHS)
Records with an inconclusive call do not appear. Active and inactive are the calls of the source. The calls were made as follows, unless noted: active = hit-call score of the fitted dose curve at least 0.9, where 1 is the maximum; inactive = score below 0.9.

Assays:
[1] = CEETOX_H295R_ANDR_noMTC: CeeTox H295R High-throughput Steroidogenesis Assay for Androstenedione (ANDR), maximum tolerated concentration (MTC) filtered results only (AID 2283915); conditions: actives raise or lower the signal
Procedure, shortened: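 Androstenedione secreted into medium was measured by LC-MS/MS after MTBE extraction. Human adrenal H295R cells received 10 uM forskolin for 48 h before 48 h chemical exposure (0.1% DMSO). Gain or loss fitted against DMSO, including concentrations above the MTT-derived MTC.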

[2] = CEETOX_H295R_TESTO_noMTC: CeeTox H295R High-throughput Steroidogenesis Assay for Testosterone (TESTO), maximum tolerated concentration (MTC) filtered results only (AID 2283924); conditions: actives raise or lower the signal
Procedure, shortened: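 Medium testosterone, measured by HPLC-MS/MS after liquid-liquid extraction, was fitted in both directions relative to DMSO without MTC filtering. Adrenal H295R cells received 48 h chemical exposure (0.1% DMSO final) after 48 h forskolin (10 uM) prestimulation; viability by MTT.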

PGR (gene 5241) [3] = molecular target: PGR (gene 5241) (UniProt P06401); assay: TOX21_PR_BLA_Followup_Agonist_ratio: Tox21 HEK293 Progesterone Receptor (PR) Agonism Beta-lactamase Follow-Up Assay, Ratio (AID 2283933; active = hit-call score of the fitted dose curve at least 0.9, where 1 is the maximum)
Chain of PGR (gene 5241) (P06401 whole entry, looked up): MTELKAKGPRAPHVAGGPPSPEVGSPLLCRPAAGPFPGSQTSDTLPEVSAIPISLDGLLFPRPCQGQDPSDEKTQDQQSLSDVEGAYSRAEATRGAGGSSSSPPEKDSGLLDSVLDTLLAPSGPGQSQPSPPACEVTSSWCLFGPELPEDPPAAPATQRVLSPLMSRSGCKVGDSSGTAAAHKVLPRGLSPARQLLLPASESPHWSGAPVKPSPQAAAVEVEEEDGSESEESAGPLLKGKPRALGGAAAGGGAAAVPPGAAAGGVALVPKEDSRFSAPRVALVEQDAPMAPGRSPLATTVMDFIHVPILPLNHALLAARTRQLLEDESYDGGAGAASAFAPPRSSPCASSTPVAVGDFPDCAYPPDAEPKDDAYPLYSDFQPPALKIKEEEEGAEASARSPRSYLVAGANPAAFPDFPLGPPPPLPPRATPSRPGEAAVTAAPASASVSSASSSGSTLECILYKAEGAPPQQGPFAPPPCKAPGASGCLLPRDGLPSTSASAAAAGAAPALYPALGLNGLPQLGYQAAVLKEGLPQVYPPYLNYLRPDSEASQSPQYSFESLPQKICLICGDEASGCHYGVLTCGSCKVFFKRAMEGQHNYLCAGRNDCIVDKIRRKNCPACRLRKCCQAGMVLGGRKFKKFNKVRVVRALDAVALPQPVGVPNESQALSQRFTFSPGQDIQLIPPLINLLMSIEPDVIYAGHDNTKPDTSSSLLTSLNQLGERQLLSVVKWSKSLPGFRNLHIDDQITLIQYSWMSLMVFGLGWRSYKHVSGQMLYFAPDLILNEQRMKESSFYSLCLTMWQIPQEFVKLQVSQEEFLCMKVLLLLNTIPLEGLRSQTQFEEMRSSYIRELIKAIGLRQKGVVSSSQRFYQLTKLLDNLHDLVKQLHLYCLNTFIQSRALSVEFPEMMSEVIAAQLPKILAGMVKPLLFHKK
Procedure, shortened: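 Ratio-based beta-lactamase reporter signal after 16 hr compound treatment of PR-UAS-bla HEK293T cells at 37C. Substrate loading lasted 2 hr at room temperature.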

PGR (gene 5241) [4] = molecular target: PGR (gene 5241) (UniProt P06401); assay: TOX21_PR_LUC_Followup_Agonist: Tox21 HEK293 Progesterone Receptor (PR) Agonism Luciferase Follow-Up Assay (AID 2283937)
Procedure, shortened: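 In HEK293 cells stably expressing PR-A with a luciferase reporter, compounds were incubated 16 h at 37C, and induced luminescence was quantified with ONE-Glo, multiplexed with cell viability.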

## COc1ccc(C(=O)/C(Br)=C\C(=O)O)cc1
[1]
  AC50: 39.2 µM (active)
[2]
  AC50: 83.6 µM (active)

## N#Cc1ccc(C(c2ccc(C#N)cc2)n2cncn2)cc1
[1]
  outcome: inactive
[2]
  outcome: inactive

## c1ccc2c(c1)[nH]c1ccccc12
PGR (gene 5241) [3]
  outcome: inactive
PGR (gene 5241) [4]
  outcome: inactive

## Oc1ccc(-c2ccccc2)c(Cl)c1
PGR (gene 5241) [3]
  outcome: inactive
PGR (gene 5241) [4]
  outcome: inactive
